Source: PubChem BioAssay (NCI)
Compounds without any hit were thinned out: in the full panel of roughly 83,000, 20% have a hit.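 Growth was measured after 48 h exposure to one concentration of compound in 96-well plates. Values under 10 count as active.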 Unmarked numbers belong to inactive results. Activity calls are given as the source filed them.

Experiments:
Test in all cases: NCI-60 one-dose screen, 48 h (100 = growth as untreated, 0 = no growth, -100 = all killed)
[1] = tested on: HOP-92 NSCLC; conditions: 10 µM unless noted
[2] = tested on: COLO 205 colon; conditions: 10 µM
[3] = tested on: SNB-19 CNS; conditions: 10 µM unless noted
[4] = tested on: U251 CNS; conditions: 10 µM unless noted
[5] = tested on: EKVX NSCLC; conditions: 10 µM unless noted
[6] = tested on: SN12C renal; conditions: 10 µM unless noted
[7] = tested on: TK-10 renal; conditions: 10 µM unless noted
[8] = tested on: ACHN renal; conditions: 10 µM unless noted
[9] = tested on: CCRF-CEM leukemia; conditions: 10 µM unless noted
[10] = tested on: SR leukemia; conditions: 10 µM
[11] = tested on: IGROV1 ovarian; conditions: 10 µM
[12] = tested on: HS 578T breast; conditions: 10 µM unless noted
[13] = tested on: T-47D breast; conditions: 10 µM unless noted
[14] = tested on: MDA-MB-435 melanoma; conditions: 10 µM unless noted
[15] = tested on: NCI-H522 lung; conditions: 10 µM unless noted
[16] = tested on: SK-MEL-5 melanoma; conditions: 10 µM unless noted
[17] = tested on: HCT-116 colon; conditions: 10 µM unless noted
[18] = tested on: SK-MEL-2 melanoma; conditions: 10 µM unless noted

| Compound | growth [1] | growth [2] | growth [3] | growth [4] | growth [5] | growth [6] | growth [7] | growth [8] | growth [9] | growth [10] | growth [11] | growth [12] | growth [13] | growth [14] | growth [15] | growth [16] | growth [17] | growth [18] |
| --- | --- | --- | --- | --- | --- | --- | --- | --- | --- | --- | --- | --- | --- | --- | --- | --- | --- | --- |
| CC(=O)N(C)C1=Nc2ccc(Cl)cc2C(c2ccccc2)=[N+]([O-])C1 | 92.5% | 105% | 96.3% | 111% | 115% | 97.2% | 102% | 98.7% | 125% | 86.1% | 106% | 111% | 94.9% | 111% | – | – | – | – |
| C=CCc1ccc(OC(=O)Cc2ccccc2)c(OC)c1 | – | 103% | 110% | 99.3% | – | 99.5% | 110% | 110% | 101% | – | 99.8% | 114% | 106% | 107% | 90.4% | 102% | 105% | – |
| Cc1cc(NC(=O)CCc2ccc(N3C(N)=NC(N)=NC3(C)C)cc2)ccc1S(=O)(=O)F | – | 36% | 45% | 24.2% | 58.8% | 32.8% | 14.1% | 70.9% | -13% (active) | -23.7% (active) | – | 74.7% | 75.1% | 32% | -17.2% (active) | 13.9% | – | -21.1% (active) |
| CC(C)(C)N(Cc1ccccc1)N=O | – | 108% | 97% | 99.3% | – | 91.9% | 102% | 104% | 98.4% | – | 103% | 109% | 97.3% | – | 90.3% | 99.1% | 106% | 94.6% |
| CN(C)P1(N(C)C)=NP(N(C)C)(N(C)C)=NP(N(C)C)(N(C)C)=N1 | 76% | – | 103% | – | – | 107% | 95.3% | 97.2% | – | 92.6% | 95.4% | 114% | 103% | 109% | – | 107% | 102% | – |
| CC(=O)[O][Hg][c]1ccccc1 | -94.7% (active) | -98.5% (active) | -26.6% (active) | – | -35.7% (active) | -90.5% (active) | -94.7% (active) | – | 0.0979% (active) | -31.3% (active) | -55.1% (active) | 16.4% | -42.1% (active) | -89.2% (active) | -32.8% (active) | -87.6% (active) | -88% (active) | -52.9% (active) |
| CC1(C)N=C(N)N=C(N)N1c1ccc(CNC(=O)Nc2ccc(S(=O)(=O)F)c(Cl)c2)c(Cl)c1 | – | 37.1% | 56% | 11.3% | – | 17% | – | 52.9% | 17.5% | 34.6% | 30.6% | – | 60.3% | 13.5% | – | – | 10.1% | 49.7% |
| CC1(C)N=C(N)N=C(N)N1c1ccc(CCC(=O)Nc2cccc(S(=O)(=O)F)c2)cc1 | – | 93.4% | 51.9% | 42.3% | 56.8% | – | 98.9% | 99.3% | – | 35.6% | 39.4% | 121% | 98.4% | 35.3% | 91.1% | 32.9% | 41.3% | 102% |
| CC1(C)N=C(N)N=C(N)N1c1ccc(CCCCc2ccc(S(=O)(=O)F)cc2)c(Cl)c1 | – | 33.2% | 38.7% | 9.69% (active) | – | – | 23% | 22.1% | 11.5% | 33.4% | 29.1% | – | – | 15.7% | – | 16.6% | 12.8% | – |
| CCOC(=O)/C=C(\C)Nc1ccc(N/C(C)=C/C(=O)OCC)c2c1Oc1ccccc1O2 | 79% | 121% | 115% | 99.2% | 89% | 96.8% | 124% | 104% | 43.2% | 78.3% | – | 87.3% | 103% | 101% | – | – | – | 100% |
| COc1ccccc1N1CCN(CCc2c[nH]c3cc4c(cc23)OCO4)CC1 | -8.6% (active) | 74.7% | 79.6% | 85.4% | 77.7% | 68.4% | 89.7% | 77.7% | 75.4% | – | – | 69.5% | – | 78% | 72% | 74.8% | 42.5% | 57.6% |
| NCCc1cc(O)c(O)cc1O | 85.4% | – | 100% | 95.4% | 102% | 89.1% | 95.3% | 87.4% | 65.7% | 98% | – | 120% | 100% | 108% | -11.5% (active) | 98.5% | 95.3% | 101% |
| Oc1ccc(O)c2c1C1(Cl)C(Cl)=C(Cl)C2(Cl)C1(Cl)Cl | 12% | 72% | 64.9% | 51.6% | 34.3% | 56.4% | – | – | 56.9% | 34.9% | 38.3% | 55.6% | 19.4% | -3.33% (active) | – | – | 28.4% | 31.3% |
| Cc1cccc(N=C2c3cc([N+](=O)[O-])ccc3-c3c2cc([N+](=O)[O-])cc3[N+](=O)[O-])c1 | – | 98.5% | 82.5% | 40.3% | 75.4% | 26.4% | – | 59.3% | 21.4% | – | – | 101% | -25.1% (active) | 45% | – | 71% | -0.611% (active) | – |
| CC1(C)N=C(N)N=C(N)N1c1cccc(C(=O)Nc2cccc(S(=O)(=O)F)c2)c1 | – | 120% | 97.3% | 99.8% | – | – | 108% | -26% (active) | 97.5% | 104% | 105% | 92.7% | 84% | 98.4% | 99.8% | 99.8% | 101% | 114% |
| C[C@]12CC[C@@H]3C4=C(CC[C@H]3[C@@H]1CC[C@@H]2O)CC(=O)CC4 | – | 117% | 95.2% | 96.8% | 72% | – | 113% | 104% | – | 97.5% | 121% | 5.03% (active) | 95.4% | – | 90.8% | 59% | 102% | – |
| COc1ccc(/C=C\c2cc(OC)c(OC)c(OC)c2)cc1N/C=C\C(=O)c1c[nH]c2ccccc12 | – | -65.6% (active) | 38.6% | 15.5% | – | 26.1% | – | 15% | 5.7% (active) | 2.48% (active) | 21.8% | 37.5% | 81.7% | -7.95% (active) | -9.96% (active) | -53.9% (active) | 2.62% (active) | 32.3% |
| COc1cc(N(CCCl)CCCl)ccc1C=Nc1ccccc1C(=O)O | 97.8% | – | 97.2% | 95.8% | – | 99.2% | 124% | 97% | 97.5% | 84.1% | 84.1% | 81.5% | 97.6% | 102% | 32.8% | 97.4% | 108% | 113% |
| C#CC1(O)CCC2(C)C(CCC3C4CCC(=O)C4(C)CCC32)C1 (stereo not drawn) | 86.1% | – | – | 93.9% | 89.3% | 101% | 91.7% | 97.8% | – | 94.5% | 104% | 94.3% | 96.1% | 101% | 86.9% | 96.2% | 92.3% | 92% |
| S=P(N1CCCCCC1)(N1CC1)N1CC1 | – | – | 101% | 106% | 119% | 96.2% | 98.5% | 104% | 94.4% | 82.6% | 90.1% | 122% | 94.5% | 109% | 102% | 107% | 99.8% | 97.9% |
| O=c1[nH]c2cc(Cl)ccc2n1C1CCN(CCCC(c2ccc(F)cc2)c2ccc(F)cc2)CC1 | -37.7% (active) | – | 73.8% | 29.4% | 61.5% | – | – | 48.5% | -39.3% (active) | 16.2% | – | -80.6% (active) | 41.5% | 18.2% | -56.4% (active) | -80.9% (active) | 3.23% (active) | 16.8% |
